Compound activity (PubChem)
Shown are actives, neighbours in structure and some others; about 4.8% of the full set was active somewhere.
hgDAF12 agonist: activates the H. glycines DAF-12 receptor ligand-binding domain. HEK293 GAL4-hgDAF12 UAS-luciferase reporter, agonist luminescence; normalized to butyrate control. activation, % at 6.8 µM. actives 1.8% (n = 370,000). AID 687014;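 active means activation above a cutoff set at the mean of all screened compounds plus 3 SD, cut at about 10% in these data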;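 further: 0% = DMSO wells and 100% = sodium butyrate wells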
SMARCA2 activ: increases SMARCA2 function in MMTV reporter cells; MG213 cells, MMTV-luciferase reporter, dexamethasone, overnight; activation, % at 9.1 µM; actives 1% (n = 370,000); in the data active means activation above about 7.8%;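 further: 0% = vehicle wells and 100% = reference activator wells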
hcDAF12 agonist: activators of H. contortus DAF-12 nuclear receptor | HEK293 hcDAF-12 lit1-tk-luc reporter, luminescence; 0% DMSO, 100% Δ7-dafachronic acid | actives 1.4% (n = 370,000) | activation, % at 6.8 µM | AID 652067;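 active means activation above the mean of all tested compounds plus 3 SD, cut at about 5.5% in these data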;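 further: 100% = response to 3 µM Δ7-dafachronic acid high control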
DAX1 inh-1: blocks DAX1 repression of SF-1 activated StAR promoter; HEK293T StAR-luciferase reporter, SF-1/DAX-1 repression relief; inhibition, % at 6.8 µM; actives 1.1% (n = 370,000); AID 652010;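 active means inhibition above the mean over all tested compounds plus 3 SD, cut at about 3.6% in these data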;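 further: 0% = DAX-1 cells with DMSO and 100% = cells lacking DAX-1 with DMSO; higher inhibition means more luminescence from relief of DAX-1 repression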
ssDAF12 agonist: S. stercoralis DAF-12 activation, primary screen. HEK293 ssDAF-12/GRIP1 lit1-tk-luc reporter, luminescence; % of 3 µM dafachronic acid response. activation, % at 6.8 µM. actives 1% (n = 370,000);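 active means activation above the mean over all tested compounds plus 3 SD, cut at about 0.9% in these data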;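 further: 0% = DMSO-only wells and 100% = 3 µM delta7-dafachronic acid wells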
DAX1 inh-2: inhibits human nuclear receptor DAX1; AID 504766; inhibition, % at 6.75 µM; P51843; HEK293 Gal4-DAX1 luciferase reporter, luminescence; actives 0.99% (n = 340,000);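 active means inhibition above the mean over all tested compounds plus 3 SD, cut at about 4.2% in these data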;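 further: 0% = DAX1-transfected cells with DMSO and 100% = empty-vector control cells with DMSO; inhibition shows as a rise in luminescence from relieved DAX1 repression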
Target sequence (P51843 207-470 limits assumed): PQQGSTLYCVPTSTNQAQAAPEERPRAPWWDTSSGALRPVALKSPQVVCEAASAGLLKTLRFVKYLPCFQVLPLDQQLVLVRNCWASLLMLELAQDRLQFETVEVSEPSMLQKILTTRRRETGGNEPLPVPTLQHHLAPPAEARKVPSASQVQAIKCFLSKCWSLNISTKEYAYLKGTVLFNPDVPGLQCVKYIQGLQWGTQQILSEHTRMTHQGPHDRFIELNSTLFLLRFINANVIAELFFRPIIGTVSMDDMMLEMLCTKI
* = called active by the depositor; x = no result shown.

SMILES | hgDAF12 agonist | SMARCA2 activ | hcDAF12 agonist | DAX1 inh-1 | ssDAF12 agonist | DAX1 inh-2
O=C(Nc1ccccc1O)c1nc(Cl)ccc1Cl | 0 | 1 | 5.9* | 0 | 2.5* | 2
COP(=O)(O)[C@@H](CC(C)C)NC(=O)OCc1ccccc1 | 2 | -1 | -2 | -1 | -1 | x
CC1(c2ccccn2)Nc2ccccc2-c2nc3ccccc3n21 (stereo not drawn) | 11* | 4 | 2 | 1 | 0 | 4.4*
Cc1ccccc1NC(=O)COC(=O)c1cc[n+]([O-])cc1 | -1 | -2 | -1 | 1 | -1 | 0
Cc1cccc(-c2nc(NCCCN(C)C)c3ccccc3n2)c1 | 0 | -1 | 1 | 0 | 1.1* | 0
CCCN(C(=O)c1nc2nc(C)cc(C)n2n1)c1c(N)n(Cc2ccccc2)c(=O)[nH]c1=O | -1 | -3 | -2 | 3.8* | -1 | 2
COc1ccccc1C(=O)Nc1cc(-c2ccc(C)cc2)no1 | 12* | 3 | 4 | 0 | 1.0* | 0
Cc1ccc(NC(=O)Nc2ncnc3nc[nH]c23)cc1 | 12* | 2 | 2 | 2 | -1 | 3
CCOC(=O)c1ccc2c(c1)nc(SC/C(O)=C(\C#N)c1nc3ccccc3[nH]1)n2CC | 3 | 2 | 5 | 0 | 1.6* | 1
COC(=O)[C@]12C[C@H](CC(=O)NCCC(C)C)C(=O)N(Cc3ccco3)C1=C[C@H](C1CCCC1)O[C@@H]2C | 0 | -1 | -2 | 0 | -1 | x
O=C(N/N=C/c1ccccc1OC(=O)c1ccc2c(c1)OCO2)c1cccc(F)c1 | 5 | 5 | -1 | 0 | -1 | 2
CCOC(=O)C1=C(C)NC(=O)C(C(N)=O)C12CCCC2 (stereo not drawn) | -3 | -1 | 0 | 1 | -1 | 5.1*
O=C(CCCc1nc2ccccc2s1)NC(c1ccccc1)c1ccccc1 | 0 | 7.9* | -1 | 0 | -1 | -1
COc1ccc(CC(=O)N(Cc2ccccc2)c2ccccc2C(=O)Nc2cc(OC)ccc2OC)cc1 | -1 | 1 | -3 | 0 | -1 | x
O=C(NCCc1nc2ccccc2[nH]1)c1ccc(F)cc1 | x | x | x | x | x | 1
CC(C)[C@H](NC(N)=O)C(=O)NNC(=O)COc1cccc(C(F)(F)F)c1 | 0 | -3 | -1 | 1 | -2 | 6.5*
O=C(Nc1ccc2c(c1)OCO2)c1cnn2cccnc12 | 10 | 6 | 5.7* | 3 | -1 | 2
CCOc1ccc(-n2c(SCC(=O)Nc3cccc4ccccc34)nnc2-c2ccncc2)cc1 | 0 | -6 | -2 | -3 | 0 | x
S=C(NCCc1ccc(Cl)cc1)NC1CCCC1 | 6 | 4 | -1 | 0 | -1 | -2
O=C(/C=C(\Nc1cccc(F)c1)c1ccccc1)c1ccccc1 | 5 | 4 | 0 | 2 | -1 | x
c1c2c(cc3sc(N4CCCCC4)nc13)OCO2 | 9 | 4 | 6.0* | 3 | 1 | -1
O=C(CC1CCCCC1)NC1CCCC1 | 2 | 1 | -1 | 0 | -1 | -1
Cc1cc(C(=O)NNC(=O)c2sccc2C)c(C)o1 | 3 | 2 | 1 | 4.3* | 0 | 1
c1coc(-c2nc(-c3ccncc3)no2)c1 | 13* | 0 | 4 | 1 | 1.7* | 1
CCC(C)N1CC23C=CC(O2)C(C(=O)OC)C3C1=O (stereo not drawn) | 4 | -1 | 1 | 0 | -2 | 6.7*
CCCCCCCCN1C(=O)[C@@H](CC(=O)NCc2ccc(C)o2)C[C@@]2(C(=O)OC)C1=C[C@H](C1CCCC1)O[C@@H]2C | 1 | -3 | 0 | 0 | -1 | x
Fc1cccc(CNC2CCC23CCC(c2ccccc2)CC3)c1 (stereo not drawn) | -1 | x | 0 | x | -2 | x
N#C/C(=N\Nc1ccccc1)C(=N)N1CCCCC1 | 12* | 5 | 3 | 3 | 1 | 2
O=C(COc1ccc(Cl)cc1Cl)NC(=O)N1CCCCC1 | 12* | 3 | 2 | 2 | 0 | 2
COc1cccc(-c2noc(-c3ccoc3C)n2)c1 | 12* | 5 | 2 | 3 | 1 | 3
